SMN2 splice up: SMN2 splice variant enhancement; HEK293 SMN2-luciferase splicing reporter, luminescence, 30-36 h; Potency, µM (highest dose often 46.1 µM), for inactives: top-dose activity change, positive = activation, actives largely listed as activators; 210,000 compounds, 2.8% hits; further: % of control where 0% means no effect; nearly all actives have a fitted effect of over 55% in size
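qHTS luciferase splicing reporter: luminescence rises when SMN2 exon 7 is included in transfected HEK293 cells. Compound exposure lasted 30-36 h at 37C, with 4.5 mM final sodium butyrate as control, followed by a ONE-Glo read.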
Rab9 prom act: activators of Rab9 promoter; Huh7 Rab9 promoter-luciferase reporter, luminescence, 24 h; Potency, µM (top dose mostly 9.22 µM), for inactives: at the top dose activation, negative = inhibition, hits mostly activators; 320,000 compounds, 2.8% hits; further: % of control where 0% means no effect; nearly all actives have a fitted effect of over 60% in size
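Cell-based reporter: Huh7 stable for Rab9 promoter-driven luciferase, plated in reduced-serum medium with 10% FBS at 1500 cells/well, compound-treated 24 h at 37 °C, luminescence read after 10 min reagent.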
FLuc modulator: inhibits or activates purified firefly luciferase, miR-21 counter-screen | AID 588342 | purified FLuc, Km substrates, luminescence inhibition | Potency, µM (top dose mostly 57.5 µM), for the others: at the highest dose activity change, negative = inhibition, most hits filed as inhibitors | P08659 | 360,000 compounds, 6.9% hits;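 further: plate controls were vehicle for no effect and reference inhibitor for full effect; nearly all actives have a fitted effect of over 55% in size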
Target sequence (P08659 whole entry, looked up): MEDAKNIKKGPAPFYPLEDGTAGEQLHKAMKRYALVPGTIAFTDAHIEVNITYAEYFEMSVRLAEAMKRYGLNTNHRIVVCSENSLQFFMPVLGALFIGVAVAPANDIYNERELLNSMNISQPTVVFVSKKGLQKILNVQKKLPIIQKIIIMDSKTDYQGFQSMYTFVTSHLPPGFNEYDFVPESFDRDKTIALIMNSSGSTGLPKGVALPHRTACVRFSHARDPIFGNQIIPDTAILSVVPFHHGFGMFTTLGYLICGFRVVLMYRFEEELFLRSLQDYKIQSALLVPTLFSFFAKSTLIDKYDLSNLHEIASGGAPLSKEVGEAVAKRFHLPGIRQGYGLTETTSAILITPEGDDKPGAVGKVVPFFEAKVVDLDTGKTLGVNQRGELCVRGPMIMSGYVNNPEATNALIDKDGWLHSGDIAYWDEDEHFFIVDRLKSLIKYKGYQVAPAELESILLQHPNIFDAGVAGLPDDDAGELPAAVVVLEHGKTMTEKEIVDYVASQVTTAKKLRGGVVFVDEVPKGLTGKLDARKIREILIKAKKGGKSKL
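Purified P. pyralis luciferase (10nM final) with 10uM D-luciferin and 10uM ATP (Km levels) in 50mM Tris acetate pH 7.5, 10mM Mg acetate, 0.01% Tween-20, 0.05% BSA; qHTS 6-point titration, ~60 µM downward; luminescence read.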
ELG1 genotox: induces genotoxicity in HEK293T cells with luciferase-tagged ELG1; Potency, µM (doses to about 46 µM), for the others: at the highest dose activity change, positive = activation, usual class: activators; HEK293T ELG1-luciferase reporter, luminescence, 16 h; AID 504466; 330,000 compounds, 1.3% hits; further: % of control where 0% means no effect; nearly all actives have a fitted effect of over 60% in size
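Luminescence read-out: rising ELG1-luciferase signal, reflecting elevated ELG1 protein under genetic stress, flags genotoxic compounds. Cells were treated for 16 hr at 37 °C before ONE-Glo detection.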
ELG1 DNA repair: blocks ELG1-dependent DNA repair in HEK293T cells | HEK293T ELG1-luciferase reporter, luminescence, 16 h; DNA damage induced by 5-fluorouridine | Potency, µM (doses to about 46.1 µM), without a hit: top-dose activity change, negative = inhibition, actives largely listed as inhibitors | 330,000 compounds, 2.3% hits; further: on the % scale 0 is the no-effect control and ±100 the full control effect; nearly all actives have a fitted effect of over 55% in size
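5-Fluorouridine DNA damage + compound/DMSO, 2,000 cells/well, 16 h, 37 °C/5% CO2. ONE-Glo, 30 min RT, luminescence. Readout = decrease in reporter signal.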
NPC1 prom act: activates the NPC1 promoter; 320,000 compounds, 2.4% hits; Huh7 NPC1 promoter luciferase reporter, 24 h; Potency, µM (top dose mostly 9.22 µM), for the others: top-dose activation, hits mostly activators; further: % of control where 0% means no effect; nearly all actives have a fitted effect of over 60% in size
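Luminescence read-out of NPC1 promoter-driven luciferase in stably transfected Huh7 cells; compounds delivered in DMSO and left 24 h at 37C, 5% CO2, qHTS titration format.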
The depositor's hits bear a star; ? = inconclusive; . = no result given; [ ] = dose if it differs, or a comment. Only some compounds are listed: those with a hit (about 9.2% of all), similar ones and a draw of the others. The call rests on the fitted dose curve; in most records, active means well fitted curve in the direction sought with a large enough effect; inconclusive means small, poorly fitted or top-dose-only effect, or another doubt; inactive means no such curve, though single readings can be large; an effect the other way counts as inactive or inconclusive. Potency means the concentration at half of the fitted maximal effect.

SMILES | SMN2 splice up | Rab9 prom act | FLuc modulator | ELG1 genotox | ELG1 DNA repair | NPC1 prom act
Cc1nn(-c2ccccc2)c(C)c1/C=N/NC(=O)CSc1nnc(SCc2ccc(Cl)cc2)s1 | -0.4% | 20.0% | 9.53µM* | -10.4% | ? | 13.4%
O=C(Nc1ccc(-c2noc(-c3cccs3)n2)cc1)c1cccnc1 | 1.26µM* | 0.447µM* | 4.78µM* | ? | ? | 1µM*
Cc1cccc(C(=O)NNC(=O)c2ccc(NS(=O)(=O)c3cccs3)cc2)c1C | . | -6.0% | 2.1% | -1.5% | 23.5% | -2.1%
O=C(COC(=O)CC1Sc2ccccc2NC1=O)NCc1ccccc1 (stereo not drawn) | . | -1.7% | 3.4% | -0.2% | 27.7% | -0.4%
C/C(=N\Nc1nc2ccccc2c(=O)n1O)c1ccco1 | . | 3.16µM* | 10.7µM* | ? | ? | 29.5%
O=C(c1ccccc1)N1CCc2cc(CNS(=O)(=O)c3ccccc3Cl)ccc21 | . | . | 0.3% | . | . | .
O=C(C1CCCCC1)N1CCN(c2nc(-c3ccc(F)cc3)cs2)CC1 | -37.8% | -0.4% | ? | -14.8% | 20.6µM* | -0.7%
COc1ccccc1NC(=O)C1=C(C)Nc2nc3ccccc3n2C1c1cccc(Br)c1 (stereo not drawn) | 5.4% | . | -2.3% | . | . | .
CCOc1ccc(CCNC(=O)COC(=O)c2cccc(N(C)C)c2)cc1OCC | . | 1.58µM* | -12.8% | 1.83µM* | ? | 3.98µM*
O=C(OCc1cnc(Cl)s1)c1cccc(Cl)c1 | . | 7.5% | -1.4% | -0.8% | 0.0% | -2.4%
O=C(c1cccnc1)N1CCCc2ccccc21 | -2.8% | 7.5% | 3.3% | 2.7% | 13.0% | 0.5%
O=C1/C(=C/c2cccc3ccccc23)CCCc2ccccc21 | ? | 25.6% | 13.5µM* | 14.3% | ? | 20.4%
O=C(c1cc(-c2ccccc2Cl)on1)N1CCCC1 | . | ? | 1.2µM* | ? | ? | ?
CC(C)n1c(SCC(=O)Nc2nc3c(s2)CCCC3)nc2c1c(=O)n(C)c(=O)n2C | -69.2% | -5.5% | 8.0% | -11.0% | 18.4µM* | -1.4%
CCOC(=O)c1cc(-c2ccccc2)nn1Cc1cc(CC)no1 | . | ? | ? | ? | ? | 21.3%
CC(=O)Nc1ccc(NC(=O)C/C(C)=N/NC(=O)c2cccc3ccccc23)cc1 | . | -6.0% | 15.1µM* | 0.6% | 7.7% | -10.7%
CCCOc1ccccc1C1Oc2nc(SC)nnc2-c2ccccc2N1C(C)=O (stereo not drawn) | -8.3% | . | 0.5% | . | . | .
CCCCC(=O)Nc1ccc2c(c1)nc(CCN1CCN(c3ccccn3)CC1)n2C | . | -0.7% | -1.5% | -5.9% | -6.1% | -7.1%
Cc1c(C(=O)NCc2ccc3c(c2)OCO3)oc2ccc(S(=O)(=O)N3CCCCCC3)cc12 | -33.2% | . | 1.9% | . | . | .
COc1cccc(C=Nc2cccc3c(=O)[nH][nH]c(=O)c23)c1O | 8.5% | -0.3% | 0.601µM* | ? | ? | -3.2%
COc1ccc(CC(=O)NCc2n[nH]c(=S)n2-c2cccc(Cl)c2)cc1 | 0.2% | -3.9% | -3.3% | 8.0% | -5.2% | -4.5%
Cc1ccsc1C(=O)OCC(=O)NCCC1=CCCCC1 | 20.2% | 22.0% | 12µM* | ? | ? | 21.9%
COc1ccc(NC(=O)Nc2cccnc2)cc1 | 24.0% | 25.1% | 16.9µM* | 22.7% | ? | 23.5%
c1ccc2c(C3=NNC(=NC4CCCCC4)SC3)c[nH]c2c1 | 20µM* | 15.3% | ? | 0.4% | ? | -1.3%
Cc1ccc(S(=O)(=O)N2CCN(C(=O)COC(=O)/C=C/c3ccccc3F)CC2)c(C)c1 | . | 2.7% | -1.7% | 2.1% | -1.0% | 0.1%
SMILES | SMN2 splice up | Rab9 prom act | FLuc modulator | ELG1 genotox | ELG1 DNA repair | NPC1 prom act
O=c1oc(-c2cccc([N+](=O)[O-])c2)nc2ccccc12 | . | 17.5% | ? | 5.4% | 17.8% | 14.5%
CCn1cc(/C=N/O)c(C)n1 | ? | 13.4% | 5.5%[2.3 µM] | -0.9% | 0.1% | -3.9%
Fc1cccc(-c2cc3nc4c(c(N5CCC6(CC5)OCCO6)n3n2)CCCC4)c1 | 10.7% | -0.2% | 15.1µM* | ? | ? | -1.4%
Cc1cc(S(=O)(=O)N2CCCC2)ccc1OCC(=O)N1CCCCC1 | . | 13.5% | -3.1% | -1.8% | 0.3% | 2.1%
O=C(c1cc(-c2ccc(Cl)c(Cl)c2)on1)N1CCCCC1 | 22.4µM* | 1µM* | 4.26µM* | ? | ? | 2.82µM*
O=C(NCCC1=CCCCC1)c1ccc(CN2CCOCC2)cc1 | 12.6µM* | 1.41µM* | 23.9µM* | ? | ? | 2.82µM*
CC(=O)N1CSCC1C(=O)NNS(=O)(=O)c1ccccc1 (stereo not drawn) | . | 1.5% | -0.7% | 0.7% | 1.1% | -3.2%
COc1ccc2nc(SCC(=O)N3CCCCCC3)c(C#N)cc2c1 | 5.6% | 27.1% | ? | 0.3% | 0.0% | 19.3%
CC1(C)Cc2ccccc2-c2nnc(SCC(=O)N3CCN(c4ccccc4)CC3)n21 | . | 1.6% | 5.7% | -18.5% | 14.6µM* | 1.0%
CCOc1ccc(NC(=O)c2ccccc2OCC(=O)c2ccccc2)cc1 | -12.0% | ? | 2.13µM* | 14.6% | -16.6% | 23.3%
CCN(CC)c1ccc(O)c(C=Nc2ccc(C)c(C)c2)c1 | 4.7% | ? | 3.38µM* | ? | 6.6% | 26.1%
COc1ccc(C2C(=O)N(C3CCC(C)CC3)CC(=O)N2C2CCCCC2)cc1OC (stereo not drawn) | . | . | 4.2% | . | . | .
COc1ccc(NC(=O)CN(C)C(=O)c2ccc3ccccc3n2)cc1 | . | . | . | 1.0% | 4.6% | .
O=c1[nH]c2ccc(NCc3ccc(-c4ccc(F)cc4)o3)cc2[nH]1 | . | . | 6.8% | . | . | .
Clc1ccc(-c2c[nH]c3ccccc23)nn1 | 23.2% | 19.5% | ? | 4.8% | 29.7% | 5.8%
O=C(Nc1cnc2ccccc2c1)c1ccco1 | 14.1µM* | 0.631µM* | 7.57µM* | ? | ? | 1.41µM*
Oc1ccccc1C(Nc1nccs1)c1ccc2cccnc2c1O (stereo not drawn) | . | -40.6% | 0.5% | 7.1% | 3.66µM* | -31.5%
O=C(Cn1cnc2c(OCc3ccccc3)ncnc21)NCc1ccccn1 | . | . | . | -0.4% | -0.4% | .
CC(C)(C)OC(=O)NCCCCCNC(=O)c1[nH]cnc1C(=O)N[C@@H](CCCCNC(=O)OC(C)(C)C)C(=O)OC(C)(C)C | . | -6.2% | 4.5% | -15.5% | ? | -7.0%
CCN1CCc2nc3sc(C(=O)c4ccc(F)cc4)c(N)c3cc2C1 | . | . | -1.8% | . | . | .
CCN(CC)S(=O)(=O)c1ccc(N=Nc2c(C)[nH]n(C(N)=S)c2=O)cc1 | ? | ? | 8.49µM* | 16.3% | ? | ?

Screening data deposited in PubChem by National Center for Advancing Translational Sciences (NCATS).
